# Results: PubChem BioAssay AID485360 (National Center for Advancing Translational Sciences (NCATS), 2010)
# Hit rate of the full screen: of about 230,000 compounds, about 1,500 (0.65%) were called active. Inconclusive results (about 3%) are left out. Calls follow the shape of the dose curve; as a rule, active = well fitted inhibition curve with a large enough effect; inconclusive = small, poorly fitted or top-dose-only effect; inactive = no such curve, though single readings can be large or run the other way. For the sample, actives were picked, then their nearest neighbours and some compounds at random.
# Molecular target: Lethal(3)malignant brain tumor-like protein 1 (Homo sapiens) (UniProt Q9Y468)
# Test: qHTS Assay for the Inhibitors of L3MBTL1; also: nearly all actives have a fitted effect of over 60% in size
# Settings: AlphaScreen L3MBTL1–H3K9me1 peptide binding; series mostly up to 57.1 µM; activity, negative = inhibition: at the top concentration
# Excerpt: The histone code is comprised of many post-translational modifications that occur mainly in histone tail peptides. The identity and location of these marks are read by a variety of histone binding proteins that are emerging as important regulators of cellular differentiation and development and are increasingly being implicated in numerous disease states. Small molecule probes that disrupt the interaction between histone binding proteins and chromatin would enable a systematic chemical biology study of proteins that read the histone code and could potentially reveal new targets for drug discovery. However, no such small molecules are known. This dearth of quality molecular probes can largely be attributed to the novelty of the target class and the lack of screening assays. This proposal details the development of the first high-throughput screening assay for the discovery of inhibitors of methyl-lysine binding proteins and how it can be be used to initiate a full-scale discovery effort for antagonists of histone binding proteins. Specifically, this work focuses on an AlphaScreen(tm)-based HTS assay for Malignant Brain Tumor (MBT) domain-containing proteins, which bind to the lower methylation states of lysine residues present in histone tail peptides.
# To each well, 2 uL of L3MBTL1 protein (final 50 nM) and 1 uL biotinylated histone peptide monomethylated at Lys9 [b-AHA-H3(1-15)K9me1] (final 75 nM) was added using a nanoliter dispenser. Formation of a protein-peptide complex proceeded at room temperature for 30 min. A Kalypsys pin-tool was employed to transfer 23 nL of library compound solution in DMSO to each well. Cefsulodin, found in a pilot screen of the LOPAC library to be a weak inhibitor of L3MBTL1 binding, was used as an intraplate control with a 16-point titration in duplicate. Following a 30 min incubation of the protein-peptide complex with compounds at room temperature, a mixture of 40 ug/mL each streptavidin-coated donor and nickel chelate acceptor AlphaScreen beads (final 10 ug/mL) was added in a 1 uL dispense for a final volume of 4 uL. Plates were incubated, protected from the light for 30 min at room temperature. Microplates were then be read on an EnVision multilabel plate reader using the 1,536 plate HTS AlphaScreen aperture (excitation time 80 ms, measurement time 240 ms).
# % is scaled to controls: 0 for no effect and ±100 for the full control effect; potency is read from the fitted curve at half-maximal effect.
# Sequence of Lethal(3)malignant brain tumor-like protein 1 (Homo sapiens) (Q9Y468 whole entry, looked up): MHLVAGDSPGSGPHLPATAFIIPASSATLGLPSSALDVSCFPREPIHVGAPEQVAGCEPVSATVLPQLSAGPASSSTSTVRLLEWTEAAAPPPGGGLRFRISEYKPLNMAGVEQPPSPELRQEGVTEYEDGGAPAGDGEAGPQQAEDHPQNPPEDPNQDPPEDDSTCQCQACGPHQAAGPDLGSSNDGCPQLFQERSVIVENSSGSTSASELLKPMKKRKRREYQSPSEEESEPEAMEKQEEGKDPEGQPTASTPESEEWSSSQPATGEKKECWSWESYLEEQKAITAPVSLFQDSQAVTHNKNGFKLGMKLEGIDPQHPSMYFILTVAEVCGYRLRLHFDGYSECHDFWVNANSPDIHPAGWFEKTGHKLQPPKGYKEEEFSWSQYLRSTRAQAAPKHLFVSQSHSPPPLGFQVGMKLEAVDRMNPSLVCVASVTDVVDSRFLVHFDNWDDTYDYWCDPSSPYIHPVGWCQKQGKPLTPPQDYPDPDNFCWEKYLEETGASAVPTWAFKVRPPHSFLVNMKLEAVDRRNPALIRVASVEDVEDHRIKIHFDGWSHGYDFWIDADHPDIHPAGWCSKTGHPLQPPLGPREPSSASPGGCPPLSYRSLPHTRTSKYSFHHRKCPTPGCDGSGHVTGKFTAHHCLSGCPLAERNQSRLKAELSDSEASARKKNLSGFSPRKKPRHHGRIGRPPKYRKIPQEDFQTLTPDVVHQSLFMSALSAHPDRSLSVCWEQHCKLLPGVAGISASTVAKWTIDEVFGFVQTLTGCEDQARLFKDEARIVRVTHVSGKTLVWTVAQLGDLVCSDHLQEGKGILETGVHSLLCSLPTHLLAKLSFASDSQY
SMILES,"activity, negative = inhibition",Potency
O=C(OCC(=O)N1CCCCCC1)c1cnc(Cl)c(Cl)c1,0.852% (inactive),–
COc1ccc(C(=O)COC(=O)C(O)c2ccccc2)c(OC)c1 (stereo not drawn),-0.868% (inactive),–
O=C(COC(=O)c1ccco1)Nc1ccc(Cl)cn1,-4.51% (inactive),–
CCOc1cc(N2CCOCC2)c(OCC)cc1NC(=O)COc1cccc2cccnc12,-2.29% (inactive),–
CCOC(=O)c1ccccc1NS(=O)(=O)c1c(C)nc2sccn2c1=O,1.45% (inactive),–
CC(C)[C@H](NC(=O)N1c2ccccc2NC(=O)[C@@H]1C(C)C)C(=O)N[C@H](C(=O)O)c1ccccc1,-10% (inactive),–
CN(CC(=O)NC1CCN(Cc2ccccc2)CC1)S(=O)(=O)c1ccc(Cl)s1,-0.592% (inactive),–
COc1cc(CN2CCC(C(N)=O)CC2)ccc1OCc1ccccc1,9.88% (inactive),–
CC(C)Oc1ccc(S(=O)(=O)N2CCOCC2)cc1NC(=O)C1CCCC1,-1.04% (inactive),–
O=C(Nc1nnc(SCc2ccccc2)s1)c1ccco1,-1.74% (inactive),–
COc1ccc(CCNC(=O)COC(=O)c2cnc(Cl)c(Cl)c2)cc1,-1.86% (inactive),–
O=c1[nH]c(SCc2ccccc2)nnc1-c1ccccc1,47.2% (inactive),–
Cc1ccccc1NC(=O)CN1C(=O)N/C(=C\c2cccn2-c2cccc(C(=O)O)c2)C1=O,–,3.55 µM (active)
CCOc1c(Br)cc(/C=C2\C(=O)N(CCC#N)N=C2C)cc1OC,–,14.1 µM (active)
O=C(CSc1nnc(COc2ccc(Cl)cc2)n1Cc1ccco1)N1CCNC1=O,-3.91% (inactive),–
CC(C)(C)OC(=O)NCCCCCNC(=O)c1[nH]cnc1C(=O)Nc1nccs1,–,28.2 µM (active)
Cc1nc2sc(C(c3ccco3)N3CCOCC3)c(O)n2n1 (stereo not drawn),-0.458% (inactive),–
CCOc1ccc(S(=O)(=O)Nc2cccc(C(=O)NCC3(N4CCCCC4)CCCCC3)c2)cc1,-7.83% (inactive),–
CSC1=N/C(=C\c2ccc3c(c2)OCO3)C(=O)S1,-5.37% (inactive),–
COc1ccccc1Nc1nc(N)nc(CSC(=S)N2CCOCC2)n1,-0.65% (inactive),–
C=CCOc1cccc(C2NC(=O)c3ccccc3O2)c1 (stereo not drawn),0.914% (inactive),–
COc1ccc(-c2noc(CCC(=O)N3CCN(c4cccc(C)c4)CC3)n2)cc1,-5.84% (inactive),–
c1ccc(NCc2cccc3ccccc23)nc1,25.5% (inactive),–
Nc1ccc(Nc2cc(O)c3ncccc3c2)cc1,–,11.2 µM (active)
CC(C#N)(NC(=O)CN1CCN(S(=O)(=O)c2cc(C(F)(F)F)ccc2Cl)CC1)C1CC1 (stereo not drawn),12.2% (inactive),–
CCN(CC(=O)Nc1ccccc1C(F)(F)F)C(=O)C1CCN(C(=O)Nc2ccccc2)CC1,-3.3% (inactive),–
Cc1ccccc1Nc1nc(N)nc(CSc2ccccc2)n1,-6.78% (inactive),–
CCOC(=O)c1sc2nc(C)[nH]c(=O)c2c1C,3.08% (inactive),–
